# A number with no mark means an inactive call. The rule behind the calls is not given here.
# Target: Pantothenate synthetase (Mycobacterium tuberculosis (strain ATCC 25618 / H37Rv)) (UniProt P9WIL5)
# Assay: Coupled enzyme confirmation of inhibitors against recombinant Mtb PanC (AID 375);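 note: 0% = full reaction with vehicle and 100% = no enzyme background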
# Details: coupled enzyme assay; at 10 µM, stronger effect = higher value
# Sequence of Pantothenate synthetase (Mycobacterium tuberculosis (strain ATCC 25618 / H37Rv)) (P9WIL5 whole entry, looked up): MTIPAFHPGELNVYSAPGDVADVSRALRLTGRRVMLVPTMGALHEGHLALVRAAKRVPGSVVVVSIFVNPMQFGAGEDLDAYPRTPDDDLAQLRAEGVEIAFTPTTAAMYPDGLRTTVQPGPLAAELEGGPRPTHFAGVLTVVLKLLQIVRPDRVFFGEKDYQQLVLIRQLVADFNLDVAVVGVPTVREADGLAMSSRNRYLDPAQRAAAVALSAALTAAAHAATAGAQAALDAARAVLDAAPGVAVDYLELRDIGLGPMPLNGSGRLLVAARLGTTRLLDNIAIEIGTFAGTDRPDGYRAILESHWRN
row,SMILES,inhibition [%]
1,CCCCC(=O)O[C@]1(C(=O)CO)CC[C@H]2[C@@H]3CCC4=CC(=O)CC[C@]4(C)[C@H]3[C@@H](O)C[C@@]21C,10
2,COc1ccccc1OCC(=O)Nc1ccc(S(=O)(=O)Nc2nc(C)cc(C)n2)cc1,1
3,Cn1c(SCC(=O)c2cc3ccccc3o2)nnc1-c1ccccc1,1
4,Cc1cc(C)cc(OCCCC(=O)O)c1,4
5,O=C(CN1CCN(Cc2ccccc2)CC1)Nc1ccc(Cl)cn1,3
6,Cc1c(C(=O)OC2CCC(C)CC2)[nH]c2c1C(=O)CCC2 (centres undefined),2
7,CCc1nnc(NC(=O)c2ccc(S(=O)(=O)N(CC(C)C)CC(C)C)cc2)o1,0
8,COCCN1Cc2cccc(C(=O)Nc3cccnc3)c2C1=O,1
9,Cc1ccc(NC2c3ncccc3C(=O)N2C2CCCCC2)cc1C (centres undefined),0
10,Cc1nnc(NC(=O)CSc2nnc(-c3ccc(S(=O)(=O)N4CCCC4)cc3)n2C)s1,8
11,CCc1nc(NCCCN2CCOCC2)c2oc3ccccc3c2n1,2
12,Nn1c(SCC(=O)Nc2ccc(F)cc2)nnc1-c1cccnc1,0
13,CSc1nnc(-c2ccccc2)n1C,7
14,CCn1c(=O)c(C(=O)Nc2cccnc2)c(O)c2ccccc21,0
15,CS(=O)(=O)N1CCC(C(=O)NCCC2=CCCCC2)CC1,6
16,Cc1cc(C)c2c(n1)nn1c(N3CCOCC3)cc(C)nc21,0
17,CCOP(=O)(c1ccc(N(C)C)cc1)C(O)c1ccccc1OC (centres undefined),5
18,O=C(CN1C(=O)c2ccccc2S1(=O)=O)NCc1ccccn1,0
19,COc1cc(C(=O)Nc2cccc(-c3nncn3C)c2)cc(OC)c1OC,0
20,CCn1nc(CC(=O)Nc2nnc(CC(=O)N3CCCCC3)s2)c2ccccc2c1=O,0
21,O=c1c2c(nc3nc(COc4ccccc4)[nH]n13)CCC2,0
22,CC(=O)c1c(OCC(=O)O)ccc2c(C)cc(=O)oc12,0
23,CCCCn1cnc2c1c(=O)n(C)c(=O)n2C,2
24,Cc1cc2nc(-c3ccco3)cc(C(F)(F)F)n2n1,0
25,CCC1Oc2ccccc2N(CC(=O)Nc2ccc(OC)cc2OC)C1=O (centres undefined),0

row,SMILES,inhibition [%]
1,COCCn1c(C)cc(C(=O)COC(=O)c2n[nH]c3ccccc23)c1C,1
2,O=S(=O)(c1ccc2c(c1)OCCO2)N(Cc1ccc(F)cc1)Cc1nnc(-c2cccs2)o1,5
3,CN1[C@@H](CC(=O)c2ccccc2)CCC[C@H]1C[C@H](O)c1ccccc1,8
4,CO[C@H]1C[C@@H]2CC[C@@H](C)[C@@](O)(O2)C(=O)C(=O)N2CCCC[C@H]2C(=O)O[C@H]([C@H](C)C[C@@H]2CC[C@@H](O)[C@H](OC)C2)CC(=O)[C@H](C)C=C(C)[C@@H](O)[C@@H](OC)C(=O)[C@H](C)C[C@H](C)C=CC=CC=C1C,0
5,Cn1c(NC(=O)c2ccccc2NC(=O)C(C)(C)C)nc2ccccc21,0
6,COc1cc2c(C)nc(C)c(C#N)c2cc1OC,0
7,O=C1OCc2cc(NC(=O)C3CCCO3)ccc21 (centres undefined),5
8,Cn1cc(C2NC(=O)c3c(sc4c3CCCC4)N2)c2ccccc21 (centres undefined),0
9,O=C1CN(c2nc3ccccc3n3cnnc23)CC(=O)N1CCc1ccccc1,4
10,O=C(Nc1ccc(S(=O)(=O)NC2CCCC2)cc1)c1cnccn1,0
11,CCOC(=O)NC(=O)CSc1nnnn1-c1ccc(Cl)cc1,0
12,O=C1CC(N2CCOCC2)C(=O)N1c1ccccc1Cl (centres undefined),1
13,O=C(CCC(=O)N1CCN(S(=O)(=O)c2ccccc2)CC1)c1cccs1,9
14,Cc1ccc(S(=O)(=O)C2(C(=O)N3CCCCCC3)CC2)cc1,0
15,CC(C)COc1ccc(C2NC(=O)NC2=O)cc1 (centres undefined),0
16,O=C(c1cccnc1NCc1ccccc1)N1CCOCC1,0
17,COc1ccc(Cn2nnnc2C(c2ccncc2)N2CCOCC2)cc1 (centres undefined),0
18,COc1ccc(-n2ncc3c(NCCCN4CCOCC4)ncnc32)cc1,6
19,CC(=O)c1cccc(S(=O)(=O)NCC(c2ccco2)N2CCCCC2)c1 (centres undefined),0
20,Cc1cc(S(=O)(=O)n2cnc3ccccc32)c(C)cc1Cl,0
21,CCOC(=O)CSC1=Nc2ccccc2C2=NC(CC(=O)NCc3cccs3)C(=O)N12 (centres undefined),4
22,Cc1ccc(C2c3sc(=O)[nH]c3SC3C(=O)NC(=O)C32)cc1 (centres undefined),0
23,CC(=O)C1=C(C)NC(C)=C(C(C)=O)C1c1cccs1,0
24,CCCCOc1cc(C(=O)NCCN(CC)CC)c2ccccc2n1,0
25,O=C(c1ccco1)N(Cc1cc2ccccc2[nH]c1=O)C1CCCCC1,0

row,SMILES,inhibition [%]
1,Cc1cc(C(=O)CSc2nnc(-c3ccco3)o2)c(C)n1CC1COc2ccccc2O1 (centres undefined),0
2,O=C(/C=N/O)Nc1cccnc1,0
3,O=C(CSc1nnc(-c2ccccn2)n1Cc1ccccc1)N1CCCC1,0
4,CCCCOc1ccc(-c2nnn(CC(=O)NCc3ccco3)n2)cc1,0
5,CCOc1ccccc1OCCCCN1CCCC1,9
6,COc1ccccc1-n1c(C)nnc1SCC(=O)Nc1cccc(C(C)=O)c1,0
7,CCOC(=O)c1[nH]c(CSc2nnc(-c3ccc(OC)cc3)o2)c(C(=O)OCC)c1C,0
8,CN(Cc1ccccc1)c1nc2c(c(=O)[nH]c(=O)n2C)n1Cc1ccccc1Cl,3
9,Cc1[nH]nc2c1C1(CCN(C(=O)c3ccccc3)CC1)C(C#N)=C(N)O2,0
10,COc1ccc(CCn2c(=N)c(C(=O)NCc3ccco3)cc3c(=O)n4ccccc4nc32)cc1,0
11,Cc1ccccc1-n1c(Cn2c(=O)sc3ccccc32)nnc1SCC(N)=O,3
12,CC(=O)NC(CCS(C)(=O)=O)C(=O)Nc1cccc2ccccc12 (centres undefined),0
13,c1ccc(-c2nnc(CN3CCC4(CC3)OCCO4)o2)cc1,1
14,Cc1cc2ncn(C(=O)c3c(-c4ccccc4)noc3C)c2cc1C,5
15,CC(=O)N(c1ccc(N(C(C)=O)S(=O)(=O)c2cccs2)cc1)S(=O)(=O)c1cccs1,0
16,CC1=C(C(=O)Nc2ccccc2C)C2(CCCC2)C(C(N)=O)C(=O)N1 (centres undefined),0
17,Cc1cc(C)cc(N(CC(=O)Nc2cccc(C)n2)S(=O)(=O)c2c(C)noc2C)c1,0
18,CC1CCN(CCn2c(=S)[nH]c3ncccc3c2=O)CC1,0
19,Cc1ccccc1NC(=O)C1CC(=O)N(c2ccccc2F)C1 (centres undefined),1
20,CN(C1CCCCC1)S(=O)(=O)c1ccc(S(=O)(=O)N2CCN(CCC#N)CC2)cc1,6
21,CC(C)[C@H](NC(=O)NC1CCCC1)C(=O)O,0
22,C=CCN(CC=C)C(=O)CN1C(=O)c2ccccc2C1=O,0
23,COc1cc(C2c3c(n[nH]c3C)C(=O)N2c2ccc(Br)cc2)ccc1O (centres undefined),4
24,CCCN(CCC)C(=O)C(CCC(=O)O)NC(=O)c1ccccc1 (centres undefined),0
25,CCN1CCN(c2c(Cl)cccc2NC(=O)c2ccco2)CC1,9

row,SMILES,inhibition [%]
1,Nn1c(SCC(=O)NC2CCCCC2)nnc1C1CC1,0
2,CCOc1cc(C(=O)NCc2ccncc2)cc(OCC)c1OCC,9
3,O=C(Nc1ccc2nn(-c3ccccc3)nc2c1)c1ccc(Br)o1,0
4,O=C(CN1c2cccc3cccc(c23)S1(=O)=O)N1CCOCC1,0
5,O=c1[nH]c2sc3c(c2c2nncn12)CCCC3,0
6,NS(=O)(=O)c1cc2c(cc1Cl)NC(CSCc1ccccc1)=NS2(=O)=O,0
7,COc1ccccc1NC(=O)N(Cc1ccco1)Cc1cc2cccc(C)c2[nH]c1=O,2
8,O=C1CC(c2ccccc2)Cc2nc(N3CCc4ccccc43)ncc21 (centres undefined),1
9,C=CCn1c(SCC(=O)Nc2cccc(OC)c2)nnc1-c1cccnc1,0
10,COc1ccc(OCC(=O)N2CCN(C(=O)COc3ccc(Br)cc3)CC2)cc1,0
11,CCOC(=O)C(C)On1c(SC(C)C(=O)OCC)nc2ccccc2c1=O (centres undefined),0
12,CCOC(=O)c1ccc2nc(NC(NC(C)=O)(C(=O)OC)C(F)(F)F)sc2c1 (centres undefined),2
13,O=C1C2ON(c3ccccc3)C(c3cccnc3)C2C(=O)N1c1ccccc1 (centres undefined),4
14,Cc1cc(C)n(S(=O)(=O)Cc2ccccc2)n1,0
15,Cc1ccc(-c2noc(CN3CCN(c4ccccc4F)CC3)n2)cc1,0
16,Nc1nc2n(n1)C(c1cccc(Br)c1)CC(c1ccccc1)N2 (centres undefined),0
17,CN(C(=O)CSc1nc2c(c(=O)[nH]1)CCCC2)C1CCCCC1,0
18,CCCCC1C(=O)N(c2ccccc2)N(c2ccccc2)C1=O,0
19,O=C(Cc1cccs1)N(c1ccccc1)C1C=CS(=O)(=O)C1 (centres undefined),3
20,COc1cccc(-n2c(SCC(=O)N3CCCC3)nc3c([nH]c4ccccc43)c2=O)c1,0
21,Cc1nnc(NS(=O)(=O)c2ccc(N)cc2)s1,0
22,COc1ccc(C(=O)CSc2nnc(CNc3ccc(C)cc3C)o2)cc1,2
23,CC(C)C(NC(=O)c1ccc(S(=O)(=O)N2CCOCC2)cc1)c1nc2ccccc2[nH]1 (centres undefined),0
24,COc1ccc(Br)cc1CNC(=O)C1CCCN(S(C)(=O)=O)C1 (centres undefined),6

# Source: PubChem BioAssay
